An excerpt weighted towards active compounds, which were near 1.6% of everything screened.
KCNQ2 pot – KCNQ2 (rat) channel potentiation; O88943; CHO-K1 KCNQ2, FluxOR thallium flux fluorescence; active compounds read high; B-score at 10 µM; actives 0.54% (n = 310,000);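 active = fluorescence ratio B-score at least 3 SD of library B-scores, with initial fluorescence B-score within 3 of them, cut at about 5.3 in these data; same plate scores as AID 2156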;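 also: B-score of peak minus minimum over baseline fluorescence ratio after K+ and Tl+ stimulus; positive B-score means potentiation of KCNQ2 with more thallium influx and brighter signal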
KCNQ2 block – KCNQ2 (rat) channel inhibition. B-score at 10 µM. actives 1.1% (n = 310,000). CHO-K1 KCNQ2, FluxOR thallium flux, 20 min; active compounds read low. O88943;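 active = fluorescence ratio B-score at most minus 3 library SDs, with starting brightness B-score within 2 library SDs, cut at about -5.5 in these data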
Kir21 conf inh – confirmation of mouse Kir2.1 potassium channel inhibitors | shares compounds with KCNQ2 pot | Kir2.1-expressing cells, FluxOR thallium flux fluorescence; active compounds read low | Tl flux remaining, % of negative control (active compounds read low), % at 10 µM | actives 41% (n = 2,300);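 active = Primary-screen hit whose thallium flux fell at least 3 control SD below untreated wells in both duplicates, with normal baseline fluorescence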
HEK293 ctr – counter-screen for Kir2.1 inhibitors: effect in parental HEK293 cells; shares compounds with KCNQ2 pot; FluxOR thallium flux fluorescence; 0% = unstimulated blank wells; FluxOR signal as % of negative control (100 = no effect), % at 10 µM; actives 19% (n = 2,300);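 active = dye signal at least 3 control SD above or below untreated wells in both duplicates, raw fluorescence within 3, either direction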;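 also: percent is based on the flux ratio of peak minus minimum fluorescence over baseline F0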
CHO-K1 Tl ctr – parental CHO-K1 activity in KCNQ2 potentiator counter-screen. shares compounds with KCNQ2 pot. parental CHO-K1 cells, FluxOR thallium flux fluorescence; zero = vehicle mean+3SD, 100% = vehicle-minus-blank window. activity increase over 3SD of controls, % at 10 µM. actives 43% (n = 1,200). AID 2282;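 active = signal rise of at least 3 SD above the untreated control mean, in both duplicate wells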;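 also: counter screen of KCNQ2 potentiator hits so any rise reflects channel-independent effects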
KCNQ1 sel pot – selectivity of KCNQ2 potentiators: effect on human KCNQ1; shares compounds with KCNQ2 pot; CHO KCNQ1 stable, FluxOR thallium flux fluorescence; beyond 3SD, as % of vehicle-control signal; activation over 3SD threshold, % at 10 µM; actives 28% (n = 1,200); AID 2283;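 active = fluorescence ratio rise of at least 3 SD of vehicle wells above their mean, in both replicate wells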
Target sequence (P51787 whole entry, looked up): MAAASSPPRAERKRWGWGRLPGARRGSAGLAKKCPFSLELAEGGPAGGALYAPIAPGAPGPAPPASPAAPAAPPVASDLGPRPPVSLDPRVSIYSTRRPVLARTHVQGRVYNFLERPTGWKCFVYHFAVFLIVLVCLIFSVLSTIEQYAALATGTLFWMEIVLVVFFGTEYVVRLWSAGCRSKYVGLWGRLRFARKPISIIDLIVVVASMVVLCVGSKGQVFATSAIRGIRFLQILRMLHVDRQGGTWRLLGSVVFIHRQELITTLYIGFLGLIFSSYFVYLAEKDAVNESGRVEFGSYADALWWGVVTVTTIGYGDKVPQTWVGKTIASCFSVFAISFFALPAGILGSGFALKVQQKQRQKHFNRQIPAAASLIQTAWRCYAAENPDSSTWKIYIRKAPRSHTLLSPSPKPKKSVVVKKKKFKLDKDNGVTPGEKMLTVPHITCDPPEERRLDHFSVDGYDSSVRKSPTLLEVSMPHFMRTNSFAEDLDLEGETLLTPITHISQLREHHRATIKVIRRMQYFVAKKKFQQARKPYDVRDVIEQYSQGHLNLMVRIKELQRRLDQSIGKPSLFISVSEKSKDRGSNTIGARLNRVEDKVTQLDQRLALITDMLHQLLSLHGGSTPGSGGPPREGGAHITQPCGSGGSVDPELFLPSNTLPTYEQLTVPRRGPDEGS
KCNQ2 pot confirm – confirmation of rat KCNQ2 potassium channel potentiators. potentiation, less the hit threshold, % at 10 µM. shares compounds with KCNQ2 pot. CHO-KCNQ2 cells, FluxOR thallium flux fluorescence. actives 68% (n = 1,200);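 active = fluorescence ratio rising 3 SD or more over the vehicle control mean in both replicates, plus primary screen hit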;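 also: peak minus minimum thallium fluorescence divided by baseline after K/Tl stimulus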
Kir21 spec – mouse Kir2.1 off-target activity of KCNQ2 potentiators | AID 2345 | shares compounds with KCNQ2 pot | HEK293 Kir2.1, FluxOR thallium flux fluorescence | actives 2% (n = 1,200) | activity over 3SD threshold, % at 10 µM;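 active = fluorescence ratio rise of at least 3 SD above the vehicle-control mean, seen in both replicates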
KCNQ2 W236L pot – potentiates the retigabine-insensitive rat KCNQ2 W236L mutant channel; shares compounds with KCNQ2 pot; actives 10% (n = 940); CHO KCNQ2-W236L, automated patch clamp current; current increase over 3SD of negative controls (%), active compounds read high, % at 25 µM;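 active = current increase at least 3 SD of the untreated controls above them in both duplicate recordings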
Hits are given with their value; 0 = inactive; - = no result shown.

SMILES	KCNQ2 pot	KCNQ2 block	Kir21 conf inh	HEK293 ctr	CHO-K1 Tl ctr	KCNQ1 sel pot	KCNQ2 pot confirm	Kir21 spec	others
COc1ccc(CCNC(=O)c2cccc(NC(=O)CC3SC(N4CCCCC4)=NC3=O)c2)cc1OC (stereo not given)	0	0	-	-	-	-	-	-
Cc1csc2nc(O)c(C(=O)NC3CCCCC3C)c(=O)n12 (stereo not given)	-	0	-	-	-	-	-	-
CCCCSCCCNC(=O)Nc1cccc(OC)c1	8.63	0	0	0	0	0	14.8	0	KCNQ2 W236L pot=0
O=C(COC(=O)C1CCCCC1)Nc1ccc(S(=O)(=O)N2CCOCC2)cc1	-	0	-	-	-	-	-	-
O=C(Nc1cnn(C23CC4CC(CC(C4)C2)C3)c1)c1cc(-c2ccccc2)on1	0	0	-	-	-	-	-	-
O=C(NCc1ccccc1)c1ccccc1NC(=O)C1CCCCC1	-	0	-	-	-	-	-	-
C=CCn1c(=S)[nH]c2cc(C(=O)Nc3ccc(OC)c(OC)c3)ccc2c1=O	-	0	-	-	-	-	-	-
CCC(=O)Nc1c(C)cc(C)cc1Cl	0	0	-	-	-	-	-	-
O=[N+]([O-])c1ccc(CN2CCC(Cc3ccccc3)CC2)cc1	0	0	-	-	-	-	-	-
CSc1nc2sc3c(c2c(=S)[nH]1)CC(C)(C)OC3	14.6	0	0	401.0%	0	0	81.7	0	KCNQ2 W236L pot=0
COc1ccc(CCNC(=O)COc2nncc3ccccc23)cc1	0	0	-	-	-	-	-	-
COc1ccc(CN2CCCC(C(=O)c3cccc(C(F)(F)F)c3)C2)cc1O (stereo not given)	-	0	39.5%	0	-	-	-	-
CC(C)(C)NC(=O)C(c1ccncc1)N(Cc1ccc(F)cc1)C(=O)c1ccc(-c2ccccc2)[nH]1 (stereo not given)	-	0	-	-	-	-	-	-
CN(C)C(CNC(=O)c1cccc(C(F)(F)F)c1)c1ccco1 (stereo not given)	0	0	-	-	-	-	-	-
CCC(C)[C@H]1CNCCN1CCc1cccc(F)c1 (stereo not given in full)	0	0	-	-	-	-	-	-
COc1cc(C(=O)OCC(=O)NCc2ccc(F)cc2)ccc1OCC(C)C	-	0	-	-	-	-	-	-
COc1cc(F)ccc1S(=O)(=O)n1c(C)nc2ccccc21	-	0	52.5%	0	-	-	-	-
N=c1c2c(-c3ccccc3)c(-c3ccccc3)n(Cc3ccco3)c2ncn1Cc1ccco1	0	-6.9	54%	0	-	-	-	-
CCN(Cc1ccccc1)S(=O)(=O)c1ccc2c(c1)NC(=O)CS2	0	0	73.0%	0	-	-	-	-
O=C(c1ccccc1)c1ccc(OCC(O)CNCc2ccc(F)cc2)cc1 (stereo not given)	-	0	25.5%	0	-	-	-	-
N#CCCN1CCN(Cc2ccccc2)CCC1=O	0	0	-	-	-	-	-	-
COc1ccc(-c2cnc3n2CCCCC3)cc1	-	0	-	-	-	-	-	-
COc1cccc(NC(=O)N(Cc2ccco2)C(C)c2cccs2)c1 (stereo not given)	0	0	-	-	-	-	-	-
CCC(C)C(NS(=O)(=O)c1ccc(C)cc1)C(=O)O (stereo not given)	0	0	-	-	-	-	-	-
CN1CCN(C2=Cc3ccccc3Sc3cc(F)ccc32)CC1	-	0	57%	0	-	-	-	-
SMILES	KCNQ2 pot	KCNQ2 block	Kir21 conf inh	HEK293 ctr	CHO-K1 Tl ctr	KCNQ1 sel pot	KCNQ2 pot confirm	Kir21 spec	others
O=c1c(O)c(-c2cccs2)oc2ccc(Cl)cc12	0	0	0	0	0	0	70	0	KCNQ2 W236L pot=24%
COC(=O)C1=C(CCc2ccccc2)NC(=O)NC1c1ccc(Br)cc1 (stereo not given)	0	0	-	-	-	-	-	-
O=C(CCSc1ccc(Br)cc1)c1ccc(O)cc1	0	0	-	-	-	-	-	-
Cc1ccc(N/C=C/C(=O)C(C)(C)C)c(O)c1	8.34	0	0	0	0	2.9	8.3	0	KCNQ2 W236L pot=0
CCCCn1c(N)c(N(CCOC)C(=O)COC(=O)/C=C/c2ccc(Br)cc2)c(=O)[nH]c1=O	0	0	-	-	-	-	-	-
c1ccc(CCNCCCOc2cccc3ccccc23)cc1	-	0	13.5%	0	-	-	-	-
CCOc1ccc(CN(C)CC(O)COC(c2ccc(OC)cc2)c2ccc(OC)cc2)cc1 (stereo not given)	-	0	58%	0	-	-	-	-
CSc1nc(C)c(C(=O)C[n+]2ccccc2)cc1C#N	-	0	-	-	-	-	-	-
C[C@@H]1CC=C[C@H]2[C@H]1C(=O)N(Cc1ccccc1)[C@H]2c1ccc(-c2ccc(F)cc2)cc1F	-	0	-	-	-	-	-	-
O=C(Nc1ccc(F)cc1)Nc1nnc(Cc2ccccc2F)s1	0	0	-	-	-	-	-	-
Cc1cc(C)nc(N/N=C/c2ccccc2Cl)n1	0	0	-	-	-	-	-	-
O=C(CCCN1CCC(O)(c2ccc(Cl)cc2)CC1)c1ccc(F)cc1	-	0	34.5%	0	-	-	-	-
Cc1ccc(/C=C/C(=O)O)cc1S(=O)(=O)N1CCCCC1	0	0	-	-	-	-	-	-
CNCCC1Sc2ccccc2Oc2ccccc21 (stereo not given)	0	0	42.0%	0	-	-	-	-
Cc1ccc(-c2nc(SC(C)C(=O)N3CCOCC3)n[nH]2)cc1 (stereo not given)	0	0	-	-	-	-	-	-
Cc1cc(C)c(OC2(c3ccccc3)OC(=O)c3ccccc32)c(C)c1 (stereo not given)	-	0	-	-	-	-	-	-
Cc1cc(Nc2ccc(N3CCC(C)CC3)cc2)n2ncnc2n1	-	0	-	-	-	-	-	-
C=C(C)Cn1c(SCC#N)nc2ccccc2c1=O	0	0	-	-	-	-	-	-
COCCN(C(=O)Cc1cccs1)C(C(=O)NC1CCCC1)c1cc(OC)c(OC)c(OC)c1 (stereo not given)	0	0	-	-	-	-	-	-
CCCN1CCC(NC23CC4CC(CC(C4)C2)C3)CC1	0	0	54%	0	-	-	-	-
Cc1cccc(NC(=O)C23CCC(C)(C2Br)C3(C)C)c1 (stereo not given)	10	0	0	0	0	7.4	0	0	KCNQ2 W236L pot=0
O=S(=O)(/N=C(/Nc1cccc2ccccc12)c1ccccc1)c1ccc(Br)cc1	0	0	-	-	-	-	-	-
CC(=O)C(Cc1ccccc1)NC(=O)CCl (stereo not given)	-	0	-	-	-	-	-	-
Oc1c(Br)cc(Cl)cc1C=Nc1ccc(N2CCOCC2)cc1	11	0	0	0	0	0.5	7.7	0	KCNQ2 W236L pot=0
CC(C)CN1C(=O)/C(=C/c2cccs2)NC1=S	12	0	0	322%	0	0	57	0	KCNQ2 W236L pot=0
CC(C)Cn1c([N+](=O)[O-])nc2c1c(=O)[nH]c(=O)n2C	-	0	-	-	-	-	-	-
Cc1c(O)ccc(NS(=O)(=O)c2ccccc2)c1C	-	0	-	-	-	-	-	-
CC(C)n1cc(C(=O)N2CCCC(N3CCN(c4cccc(Cl)c4)CC3)C2)cn1 (stereo not given)	-	0	-	-	-	-	-	-
COc1ccc(C/C(N)=N/OC(=O)CCc2ccccc2)cc1	-	0	-	-	-	-	-	-

Screening results (PubChem BioAssay)
